# The whole screen tested about 290,000 compounds, of which about 3,000 (1%) were called active. The list comes from a sample in which actives are over-represented; it also holds similar structures and randomly drawn compounds. A number with no mark means an inactive call. Rule as the data show it: active = inhibition mostly above about 36% (no sharp cut-off); inactive = mostly below about 34%.
# Assay: NOD1 signaling inhibitors, primary screen, cell-based, luminescence, uHTS (AID 1578);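 also: HEK-293T reporter cells stimulated with the NOD1 agonist gamma-tri-DAP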
# Details: NOD1-driven NF-kB luciferase reporter cells, at 4 µM, hits give high values
row,Structure (SMILES),inhibition
1,Cc1oc(-c2ccccc2)cc1C(=O)NC(Cc1c[nH]c2ccccc12)C(=O)O (stereo not drawn),-35.2%
2,O=C(CN1C(=O)C2CC=CCC2C1=O)NC1CCCCC1 (stereo not drawn),-35.5%
3,COc1ccc(NC(=O)C(=O)NCCN2CCN(C(=O)c3ccc(C)cc3)CC2)cc1,-23%
4,COc1ccc(C(=O)O/N=C2\CCCc3nonc32)cc1,-0.9%
5,COc1ccc(-c2nnn(CC(=O)c3c[nH]c4ccccc34)n2)cc1OC,-7.9%
6,COc1ccc(C(=O)NNC(=S)NC(=O)c2ccc(Br)o2)cc1OC,37.6% (active)
7,CN(C)c1ccc(/C=N/Nc2cccc(C(=O)O)c2)cc1,72.1% (active)
8,CCc1cccc(NC(=O)CCS(=O)(=O)c2ccc3c(c2)NC(=O)CO3)c1,-12.9%
9,Cc1cc(C)n(Cc2ccc(Cl)c(Cl)c2)c(=O)c1S(=O)(=O)c1ccccc1,5.3%
10,Cc1ccc(-c2cc3nc(-c4ccc(Br)cc4)cc(N)n3n2)cc1,-9.8%
11,CC(=O)/C(C#N)=C1\NC(=O)C(Cc2ccccc2Cl)S1 (stereo not drawn),14.5%
12,CC(=O)c1cccc(OCC(O)CNCC2COc3ccccc3O2)c1 (stereo not drawn),37.9% (active)
13,CCCCc1nc2sc3c(SCCN(C)C)ncnc3c2c2c1CCC2,-4.1%
14,COc1ccccc1Nc1ncnc2sccc12,-5.2%
15,COc1ccc(NC(=O)CCC(=O)N/N=C/c2cn(C)nc2C)cc1,10.7%
16,Cc1cccc(C)c1NS(=O)(=O)c1ccc2c(c1)C(=O)c1ccccc1C2=O,-19.6%
17,CCOc1cc(C(=O)Nc2ccc([N+](=O)[O-])cn2)cc(OCC)c1OCC,-21.2%
18,CCn1cc([N+](=O)[O-])c(C(=O)Nc2nc(-c3ccc(C)cc3)c(C)s2)n1,2.6%
19,C[n+]1ccccc1/C=C1\Sc2ccccc2N1CCO,-20.4%
20,Cc1cccc(CSC(Nc2ccc(F)cc2)=C(C#N)C#N)c1,83.7% (active)
21,O=C(CSc1nc2ccccc2c(=O)n1-c1ccccc1)N1CCCc2ccccc21,-19.1%
22,CCOC(=O)c1cnc2nc(NCc3ccc(OC)c(OC)c3)[nH]n2c1=O,-26.1%
23,Cc1cc(C2=NNC(=NCCc3ccccc3)SC2)c(C)n1CC1CCCO1 (stereo not drawn),-23%
24,Cc1ccc(-c2cc(C(F)F)n3ncc(C(=O)N4CCCCC4c4cccnc4)c3n2)cc1 (stereo not drawn),2.1%
25,Cc1ccc(Oc2cnc3ccccc3n2)cc1,18.8%

row,Structure (SMILES),inhibition
1,CC(C)(C)NC(=O)CN(Cc1ccc2c(c1)OCO2)C(=O)CNC(=O)c1cccs1,-12.6%
2,CC(C)OC1(c2ccccc2)OC(=O)c2ccccc21 (stereo not drawn),13.3%
3,CCCCNC(=O)CCC(=O)Nc1ccc2nc(N3CCCCC3)cc(C)c2c1,-15.4%
4,CC(C)OCCCNC(=O)c1cc(-c2cccnc2)nc2ccccc12,-6.7%
5,S=C(NCc1ccccc1)Nc1cccc2cnccc12,41.4%
6,COc1cccc(C(C)NC(=S)NCc2ccc(F)cc2)c1 (stereo not drawn),20.3%
7,COc1ccc(OCC(=O)N/N=c2\oc3c(OC)cccc3cc2C(N)=O)cc1,-30.3%
8,Cc1ccc(-n2[nH]c(=O)c(-c3ccccn3)c2C)cc1,65.1% (active)
9,O=C(Nc1nccs1)c1cn2ccccc2n1,22.8%
10,COc1cc2c3nnc(-c4ccc(F)cc4)c-3cn(Cc3ccc(C)cc3)c2cc1OC,-31.5%
11,CC(=O)C1=C(c2ccc(Br)cc2)C(=O)c2ccccc2C1=O,98.1% (active)
12,O=S(=O)(c1ccc2ccccc2c1)N(CC1CO1)c1ccccc1 (stereo not drawn),-30.1%
13,COC(=O)N/N=C/c1ccc([N+](=O)[O-])s1,-14.7%
14,COc1cc(NC(=O)c2cnn3c(C(F)F)cc(C4CC4)nc23)c(OC)cc1Cl,-21.7%
15,Cc1cc[n+](CC(=O)c2cccc([N+](=O)[O-])c2)c2ccccc12,-5.3%
16,CCCCCn1c(=O)[nH]c2cc(C(=O)N3CCN(CC)CC3)ccc2c1=O,-4%
17,Cc1cc(Cl)ccc1NC(=O)CCCN1C(=O)CCC1=O,1.3%
18,CC1(C)CC(=O)C(C=NCC2CCNCC2)=C(O)C1,-6.2%
19,COc1ccc(CNC(=O)CCC(=O)N2CC(C)Oc3ccccc32)cc1 (stereo not drawn),-16.3%
20,CCC(=O)Nc1nc2ccccc2n1Cc1ccc(C)cc1,31.5%
21,CN(c1ccccc1)S(=O)(=O)c1ccc(Cl)c(C(=O)Nc2ccc(N3CCOCC3)cc2)c1,-13%
22,N/C(=N\O)c1cccc(CS(=O)(=O)c2ccccn2)c1,-7.5%
23,CC(=O)c1cn(CC(=O)Nc2ccccc2F)c2ccccc12,14.5%
24,CCOC(=O)COc1c(Br)cc(C2NC(=O)NC(C)=C2C(C)=O)cc1OC (stereo not drawn),-12.4%
25,CCN1CCN(C(c2cccs2)C(C)NC(=O)C(=O)N2CCCCC2)CC1 (stereo not drawn),-23.8%

row,Structure (SMILES),inhibition
1,Oc1ccc(N=Nc2ccc3c(c2)OCCO3)c(O)c1,-2.2%
2,CCOC(=O)CC(=O)CSc1nc2ccccc2c(=O)n1-c1ccc(C(=O)N2CCOCC2)cc1,6.8%
3,Cc1c(C(=O)N2CCN(c3ccccc3)CC2)sc2ncnc(N3CCN(c4ccccn4)CC3)c12,27.4%
4,CCOC(=O)CSc1nnc(Cn2c(=O)sc3ccccc32)n1-c1ccccc1C,5.4%
5,O=C(COc1ccc(Br)cc1)NCCCn1ccnc1,62.4% (active)
6,Cc1nn(-c2ccccc2)c2c1C(c1ccc(O)c(O)c1)N1C(=N2)C(Nc2ccccc2)=Nc2ccccc21 (stereo not drawn),-2.4%
7,COc1ccc(C(=O)N/C(=C\c2cn(S(=O)(=O)N(C)C)c3ccccc23)C(=O)N2CCOCC2)cc1,-6.8%
8,O=C(Nc1ccccc1)Nc1cc([N+](=O)[O-])ccc1F,-17.9%
9,CCCCOCCCNC(=O)C1c2ccccc2Oc2ccccc21,-0.9%
10,Cc1nnc(NC(=O)CSc2ccc(-c3ccc(Cl)cc3)nn2)s1,-24.7%
11,COC(=O)CNC(c1ccccc1)c1cc(Br)ccc1NC(=O)CCN1CCOCC1 (stereo not drawn),35.8%
12,O=C(N/N=C/c1ccc2cccnc2c1)c1nc2ccccc2c(=O)[nH]1,-15.6%
13,CC(=O)c1ccccc1C(=O)NCc1cccnc1,-9.2%
14,COc1ccc2oc(C(=O)NC(C)(C)C)c(C)c2c1,-42.6%
15,c1ccc(-c2noc(-c3cccnc3)n2)nc1,-11.3%
16,CCOc1ccccc1NC(=O)C(C)CC (stereo not drawn),-23.5%
17,CCN(Cc1ccccc1)S(=O)(=O)c1ccc(OC)cc1,14.2%
18,O=C1c2[nH]nc(-c3ccccc3O)c2C(c2ccc(F)cc2)N1Cc1ccco1 (stereo not drawn),53.4% (active)
19,Cc1ccc(C(=O)Nc2cccnc2Cl)cc1Cl,-74.4%
20,Cc1nn(-c2ccccc2Cl)c(Cl)c1/C=N/Nc1cccc(C(=O)O)c1,19.9%
21,CCOC(=O)c1cc(C)n(-c2c(C)n(C)n(-c3ccccc3)c2=O)c1C,-12.8%
22,O=C(Cc1n[nH]c(=O)[nH]c1=O)N/N=C/c1c(O)ccc2ccccc12,-32.5%
23,Cc1cc(NC(=O)c2ccccc2F)n(-c2nc3ccccc3[nH]2)n1,-8.4%
24,COc1ccccc1S(=O)(=O)c1ccccc1[N+](=O)[O-],-10.5%
25,CC(=O)c1cccc(Nc2ccc(-c3ccccc3F)nn2)c1,-57.9%

row,Structure (SMILES),inhibition
1,CCOC(=O)N1CCN(S(=O)(=O)N2CCCC(C(=O)NCc3ccc(F)cc3)C2)CC1 (stereo not drawn),3.3%
2,COc1cc(O)c(C(=O)/C=C/c2ccccc2)c(OC)c1,1.3%
3,CC(O)[C@H]1CNC(=O)C(=O)N1CCCCC1CCCCC1 (stereo partly drawn),-9.4%
4,Cc1ccc(OCCCCNC2CCCCC2)c(C)c1,30.3% (active)
5,Cc1ccsc1C1C(C#N)=C(N)OC2=C1C(=O)CCC2 (stereo not drawn),-6.1%
6,COc1ccc(NC(=O)Nc2c(C)noc2-c2ccccc2)cc1,-7.5%
7,CCN1CCN(CCCNC(=O)C2c3ccccc3C(=O)N(C)C2c2ccc(OC)cc2)CC1 (stereo not drawn),-21.6%
8,COC(=O)C1=C(C(=O)OC)[C@@H]2N(C)c3ccccc3[C@@]23C[C@@H](CO)N(C(=O)NCCBr)C3=N1,-2.6%
9,C=C1/C(=C\C=C2/CCC[C@]3(C)[C@@H]([C@H](C)CCCC(C)(C)O)CC[C@@H]23)C[C@@H](O)C[C@@H]1O,65.6% (active)
10,CNCc1cc(Cl)cc(OC)c1OC(C)C,44.6% (active)
11,Nc1ccc2c3c(cccc13)C(=O)N(c1ccccc1)C2=O,-19.1%
12,COCCNC(=O)Cn1ccc2cc(S(=O)(=O)N3CCCCCC3)ccc21,-9.2%
13,COc1cc(Br)c(/C=C/c2ccc3cccc(O)c3n2)cc1OC,11.8%
14,CCc1cc2c3c(c1)C(C)CC(C)(C)N3C(=O)C2=O (stereo not drawn),-3.6%
15,OCCN1CCN(CC(O)COC(c2ccc(F)cc2)c2ccc(F)cc2)CC1 (stereo not drawn),-11.1%
16,COc1ccc(OCC(=O)NNC(=S)NC(=O)c2ccc(Br)o2)cc1,-38.4%
17,CCc1cc(-c2[nH]ncc2-c2ccc(OC)cc2)c(O)cc1O,12.6%
18,CC(=O)n1cc(N(C(=O)CCl)c2ccc([N+](=O)[O-])cc2)c2ccccc21,38.7% (active)
19,Cc1cnc(C(=O)Nc2ccc(N3CCOCC3)cc2)cn1,-18.5%
20,CCOC(=O)c1sc(NC(=O)C(C)Sc2nnc(N)s2)nc1C (stereo not drawn),-12.9%
21,CCOC(=O)N1CCN(Cc2cc(Cl)c3cccnc3c2O)CC1,-1.5%
22,CCOc1ccc(S(=O)(=O)NCCSCc2ccco2)cc1,3.8%
23,CCOC(=O)c1cnc2ccc(OCC)cc2c1NCc1ccccc1OC,72.7% (active)
